For assay [1], the system named is MCC-13. The assay is described as follows: qHTS assay to identify novel small-molecules to repurpose for Merkel cell carcinoma treatment (AID 1296009). Further: nearly all actives have a fitted effect of over 60% in size. Further: potency means the concentration at half of the fitted maximal effect. Particulars: MCC and control cell lines, CellTiter-Glo viability, 72 h; series mostly up to 46 µM. An outline of the steps: (§1)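 Dose-response viability screen; 72 hr exposure at 37 degree celsius; CellTiter-Glo added, 10 min room temperature, luminescence read; RLUs scaled between no-cell and DMSO wells.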
(In qHTS, concentration-response curves come from the screen itself.)

The subject of assay [2] is MCC-26. The description is as above. Particulars: MCC and control cell lines, CellTiter-Glo viability, 72 h; series mostly up to 46 µM. The method, boiled down: as §1
For assay [3], the system named is MKL-1. The description is as above. Particulars: MCC and control cell lines, CellTiter-Glo viability, 72 h; series mostly up to 46 µM. An outline of the steps: as §1
(In general: In ATP-based viability assays light output follows the ATP content of the culture.)

In assay [4] the test system is MKL-2. The description is as above. The settings on record: MCC and control cell lines, CellTiter-Glo viability, 72 h; series mostly up to 46 µM. The method, boiled down:
as §1

Assay [5] has as its system UISO. The assay is described as above. Particulars: MCC and control cell lines, CellTiter-Glo viability, 72 h; series mostly up to 46 µM. An outline of the steps:
as §1

In assay [6] the test system is WaGa. The description is as above. The settings on record: MCC and control cell lines, CellTiter-Glo viability, 72 h; series mostly up to 46 µM. The method, boiled down:
as §1

Assay [7] concerns C33A. Kind of assay: Primary qHTS to identify gynecologic anti-cancer compounds using libraries of approved drugs and bioactive compounds (AID 1345084). Further: nearly all actives have a fitted effect of over 55% in size. Particulars: Gynecologic cancer cell panel viability, ATPlite luminescence, 48 h; series mostly up to 57.5 µM. An outline of the steps: (§2)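 Cytotoxicity screen measuring ATP content by luciferase luminescence. Each compound is applied at five concentrations for 48 h at 37 C with 5% CO2.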

The subject of assay [8] is CASKI. Described as above. Particulars: Gynecologic cancer cell panel viability, ATPlite luminescence, 48 h; series mostly up to 57.5 µM. An outline of the steps:
as §2

In assay [9] the test system is Es-2. The description is as above. The settings on record: Gynecologic cancer cell panel viability, ATPlite luminescence, 48 h; series mostly up to 57.5 µM. An outline of the steps: as §2
In assay [10] the test system is HeLa. The assay is described as above. Particulars: Gynecologic cancer cell panel viability, ATPlite luminescence, 48 h; series mostly up to 57.5 µM. An outline of the steps:
as §2

Assay [11] concerns JEG-3. The assay is described as above. The settings on record: Gynecologic cancer cell panel viability, ATPlite luminescence, 48 h; series mostly up to 57.5 µM. An outline of the steps:
as §2

Assay [12] deals with OV90. The assay is described as above. The settings on record: Gynecologic cancer cell panel viability, ATPlite luminescence, 48 h; series mostly up to 57.5 µM. An outline of the steps:
as §2

In assay [13] the test system is PA-1. The description is as above. Particulars: Gynecologic cancer cell panel viability, ATPlite luminescence, 48 h; series mostly up to 57.5 µM. An outline of the steps:
as §2

Assay [14] relates to SKOV3. Described as above. The settings on record: Gynecologic cancer cell panel viability, ATPlite luminescence, 48 h; series mostly up to 57.5 µM. An outline of the steps:
as §2

Assay [15] concerns Tov-21-G. The assay is described as above. The settings on record: Gynecologic cancer cell panel viability, ATPlite luminescence, 48 h; series mostly up to 57.5 µM. The method, boiled down:
as §2

Assay [16] concerns Tov112D. The description is as above. The settings on record: Gynecologic cancer cell panel viability, ATPlite luminescence, 48 h; series mostly up to 57.5 µM. An outline of the steps:
as §2

Assay [17] concerns Hek293T. Described as above. Particulars: Gynecologic cancer cell panel viability, ATPlite luminescence, 48 h, control line for the selectivity index; series mostly up to 57.5 µM. The method, boiled down:
as §2

The test system of assay [18] is CAOV3. The description is as above. The settings on record: Gynecologic cancer cell panel viability, ATPlite luminescence, 48 h; series mostly up to 57.5 µM. The method, boiled down: as §2
For assay [19], the system named is NIH3T3. Kind of assay: qHTS assay to identify novel small-molecules to repurpose for Merkel cell carcinoma treatment (AID 1296009). Further: nearly all actives have a fitted effect of over 60% in size. Further: potency means the concentration at half of the fitted maximal effect. Particulars: MCC and control cell lines, CellTiter-Glo viability, 72 h; at 44.8 µM (top of the series) unless noted. An outline of the steps: as §1

Results on 15 compounds are retold here after PubChem BioAssay (NCATS).

Records with an inconclusive call do not appear. Calls of active or inactive are those of the source. The call rests on the fitted dose curve; in most records, active means well fitted curve in the direction sought with a large enough effect; inconclusive means small, poorly fitted or top-dose-only effect, or another doubt; inactive means no such curve, though single readings can be large; an effect the other way counts as inactive or inconclusive.

Consider `O=C(Oc1ccccc1)c1cccc(C(=O)Oc2ccccc2)c1`, for which the Potency entry in assay [1], in assay [2], in assay [3], in assay [4], in [5] and in assay [6] was “inactive” throughout. The Potency result in [7], in [8], in assay [9], in assay [10], in [11] and in assay [12] was “inactive” each time. In addition, the Potency entry in [13], in assay [14], in assay [15] and in [16] was “inactive” throughout.
Regarding `CC1(C)S[C@@H]2[C@H](NC(=O)C(c3ccccc3)S(=O)(=O)O)C(=O)N2[C@H]1C(=O)O` (stereo partly drawn), the Potency result in [1], in [2], in [3], in [4], in [5] and in assay [6] was “inactive” in each case. Also, the Potency entry in assay [7], in assay [8], in assay [9], in [10], in [17] and in assay [11] was “inactive” each time. Further, the Potency result in assay [12], in assay [13], in assay [14], in [15] and in assay [16] was “inactive” each time.
Consider `CO[C@@H]1[C@@H](O[C@@H]2O[C@H](C)[C@@H](O[C@H]3C[C@@](C)(O)[C@@H](O)[C@H](C)O3)[C@H](N(C)C)[C@H]2O)[C@@H](CC=O)C[C@@H](C)[C@@H](O[C@@H]2CC[C@H](N(C)C)[C@@H](C)O2)/C=C/C=C/C[C@@H](C)OC(=O)C[C@H]1OC(C)=O`, for which the Potency result in [1], in [2], in assay [3], in assay [4], in assay [5] and in [7] was “inactive” in each case. Moreover, the Potency entry in assay [18], in assay [8], in assay [9], in assay [10], in assay [17] and in [11] was “inactive” each time. For the same compound, the Potency result in [12], in [13], in [14], in [15] and in assay [16] was “inactive” throughout.
`Cc1nc2n(c(=O)c1CCN1CCC(C(=O)c3ccc(F)cc3)CC1)CCS2`: the Potency entry in [1], in [2], in assay [3], in [5], in assay [7] and in assay [18] was “inactive” each time. Moreover, the Potency entry in [8], in [9], in assay [10], in [17], in assay [11] and in assay [13] was “inactive” throughout. The Potency result in assay [14], in assay [15] and in assay [16] was “inactive” in each case.
Consider `CCCCN(CCN(CCCC)C(=O)N1CCOCC1)C(=O)N1CCOCC1`, for which the Potency entry in assay [1], in assay [2], in assay [3], in assay [6], in assay [7] and in assay [18] was “inactive” in each case. In addition, the Potency result in assay [8], in assay [9], in assay [10], in assay [17], in assay [11] and in [12] was “inactive” each time. Further, the Potency result in assay [13], in assay [15] and in [16] was “inactive” throughout.
As to `CCOC(=O)N1CCC(Nc2ccc(Cl)cc2N)CC1`, the Potency entry in [1], in assay [2], in [6], in assay [7], in assay [18] and in assay [8] was “inactive” throughout. Also, the Potency entry in [9], in assay [10], in assay [17], in assay [11], in assay [14] and in [15] was “inactive” throughout. In addition, the Potency entry in [16] was “inactive”. Also, the Potency in assay [3] is 21.1 µM (active); in [4], 26.6 µM (active).
Consider `O=C1Nc2ccccc2C1(c1ccc(O)cc1)c1ccc(O)cc1`, for which the Potency entry in assay [1], in assay [2], in assay [3], in assay [4], in assay [8] and in assay [9] was “inactive” each time. Besides, the Potency result in [10], in [17], in assay [11] and in [13] was “inactive” throughout.
Turning to `CC(=O)Nc1ccn(C2COC(COC(=O)c3ccccc3)O2)c(=O)n1` (stereo not drawn), the Potency entry in assay [1], in [2], in assay [3], in [4], in assay [7] and in [8] was “inactive” throughout. For the same compound, the Potency entry in assay [10], in assay [17], in [11], in assay [13], in assay [14] and in assay [15] was “inactive” in each case.
As for `O=C(NO)c1ccccc1`, the Potency entry in [1], in assay [2], in assay [3], in assay [5], in assay [7] and in assay [18] was “inactive” throughout. The Potency entry in assay [8], in assay [9], in assay [10], in assay [17], in [11] and in assay [12] was “inactive” each time. The Potency result in assay [13], in assay [14], in assay [15] and in assay [16] was “inactive” throughout. Also, in [6], the Potency was 32.6 µM (active).
On to `C[N+]1(CC2COC(c3ccccc3)(c3ccccc3)O2)CCCCC1` (stereo not drawn), for which the Potency entry in assay [1], in [2], in assay [3], in assay [5], in assay [6] and in assay [7] was “inactive” throughout. The Potency result in assay [18], in assay [8], in assay [9], in [10], in assay [17] and in assay [11] was “inactive” in each case. Besides, the Potency result in assay [13], in assay [15] and in assay [16] was “inactive” throughout.
In the case of `O=C1OC2(c3ccccc31)c1cc(I)c(O)c(I)c1Oc1c2cc(I)c(O)c1I`, the Potency result in [1], in [2], in assay [3], in assay [5], in assay [6] and in [7] was “inactive” throughout. Also, the Potency entry in [18], in assay [8], in [9], in assay [10], in assay [17] and in assay [11] was “inactive” each time. For the same compound, the Potency entry in assay [12], in [13], in assay [14], in assay [15] and in assay [16] was “inactive” throughout.
Turning to `N#CSCC(=O)O`, the Potency entry in assay [1], in assay [2], in assay [3], in assay [5], in assay [6] and in assay [7] was “inactive” in each case. The Potency entry in assay [18], in [8], in assay [9], in assay [10], in assay [17] and in assay [11] was “inactive” each time. The Potency result in [12], in [13], in assay [15] and in assay [16] was “inactive” each time. The compound was called inactive in [19].
Regarding `CC(C)C[C@H](NC(=O)CNC(=O)[C@H](Cc1ccc(O)cc1)NC(=O)[C@H](CO)NC(=O)[C@H](Cc1c[nH]c2ccccc12)NC(=O)[C@H](Cc1cnc[nH]1)NC(=O)[C@@H]1CCC(=O)N1)C(=O)N[C@@H](CCCN=C(N)N)C(=O)N1CCC[C@H]1C(=O)NCC(N)=O` (stereo in doubt), the Potency result in [1], in assay [2], in assay [3], in assay [4] and in assay [6] was “inactive” each time.
For `CC(C)(C)CC(=O)OCC(=O)[C@@]1(O)CC[C@H]2[C@@H]3CCC4=CC(=O)C=C[C@]4(C)[C@H]3[C@@H](O)C[C@@]21C`, the Potency entry in [1], in assay [2], in [3], in [5], in assay [6] and in [7] was “inactive” in each case. The Potency result in assay [18], in [8], in assay [9], in [10], in [17] and in [11] was “inactive” in each case. Also, the Potency entry in assay [12], in [13], in assay [14], in assay [15] and in assay [16] was “inactive” in each case.
Consider `O=C(CCC1CCN(Cc2ccccc2)CC1)c1ccc2c(c1)NCCCC2`, for which the Potency entry in assay [1], in assay [2], in [3], in assay [5], in assay [6] and in [7] was “inactive” in each case. In addition, the Potency entry in [8], in [9], in assay [10], in assay [17], in [11] and in assay [15] was “inactive” each time. For the same compound, the Potency entry in [16] was “inactive”.
